# Assay results from paper PMC5540273 (PLoS ONE, 2017).
# Key:
# Conditions in all cases: concentration: 1 μM, replicates: in singlicate; n = 1
# ERK1 = tested on: T1, ERK1
# T1 construct: gene MAPK3
# ERK2 = tested on: T2, ERK2
# T2 construct: gene MAPK1
# ERK3 = tested on: T3, ERK3
# T3 construct: gene MAPK6
# ERK4 = tested on: T4, ERK4
# T4 construct: gene MAPK4
# ERK5 = tested on: T5, ERK5
# T5 construct: gene MAPK7
# ERK8 = tested on: T6, ERK8
# T6 construct: gene MAPK15
# ERN1 = tested on: ERN1
# FAK = tested on: T7, FAK
# T7 construct: gene PTK2
# FER = tested on: FER
# FES = tested on: FES
# FGFR1 = tested on: FGFR1
# FGFR2 = tested on: FGFR2
# FGFR3 = tested on: FGFR3
# FGFR4 = tested on: FGFR4
# FGR = tested on: FGR
# FLT1 = tested on: FLT1
# FLT3-autoinhibited = tested on: FLT3-autoinhibited
# FLT3 = tested on: FLT3
# FLT4 = tested on: FLT4
# FRK = tested on: FRK
# 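Further: KINOMEscan kinase panel screen.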
SMILES,%Inh (ERK1),%Inh (ERK2),%Inh (ERK3),%Inh (ERK4),%Inh (ERK5),%Inh (ERK8),%Inh (ERN1),%Inh (FAK),%Inh (FER),%Inh (FES),%Inh (FGFR1),%Inh (FGFR2),%Inh (FGFR3),%Inh (FGFR4),%Inh (FGR),%Inh (FLT1),%Inh (FLT3-autoinhibited),%Inh (FLT3),%Inh (FLT4),%Inh (FRK)
CCNC(=O)/C=C/c1n[nH]c2cc(Sc3ccccc3C(=O)NC)ccc12,8%,43%,13%,15%,3%,28%,15%,0%,4%,24%,79%,74%,68%,14%,71%,99.9%,26%,31%,99.5%,31%
CN(C)CCOc1ccc(-c2cc(-c3ccc(Cl)c(O)c3)c(-c3ccncc3)[nH]2)cc1.Cl.Cl [SB-684387],0%,0%,0%,40%,13%,7%,39%,0%,10%,10%,0%,1%,30%,15%,73%,0%,17%,0%,1%,82%
Cc1ccc(NC(=O)c2ccc(Cl)c(Cl)c2)cc1-c1ccc(C(=O)Nc2ccncc2)cc1 [GSK1398460],5%,2%,0%,13%,0%,0%,0%,0%,34%,0%,0%,0%,14%,6%,26%,70%,14%,5%,57%,82%
CN(c1ccc(NC(=O)Nc2cccc(Cl)c2)cc1)c1ccnc(N)n1.Cl [GW830707],0%,12%,0%,0%,0%,6%,32%,15%,9%,19%,9%,0%,0%,7%,4%,97.1%,56%,97.6%,60%,49%
Cl.O=C(Nc1ccc(Oc2ccc3[nH]c(NC(=O)c4ccco4)nc3c2)cc1)Nc1cc(C(F)(F)F)ccc1F [GW683134],0%,0%,0%,14%,0%,82%,0%,0%,0%,0%,40%,77%,36%,12%,24%,98.5%,25%,99.4%,99.9%,77%
CCn1c(-c2nonc2N)nc2c(-c3ccccc3)ncc(OCCCN)c21.O=C(O)C(F)(F)F.O=C(O)C(F)(F)F [GSK260205],0%,0%,0%,0%,0%,0%,11%,0%,10%,0%,30%,0%,0%,0%,38%,37%,0%,12%,43%,5%
CN(C)CCNS(=O)(=O)c1ccc(-c2ccnc3[nH]ccc23)cc1 [GSK977620],2%,1%,3%,10%,0%,0%,8%,0%,41%,0%,33%,9%,5%,0%,4%,38%,11%,65%,15%,6%
Cc1cccc(Nc2nc(NCCN)ncc2C(N)=O)c1 [GSK1292139],0%,0%,79%,33%,0%,0%,16%,5%,49%,0%,0%,0%,0%,0%,49%,7%,15%,13%,0%,0%
O=C(Nc1n[nH]c2cc(-c3cccs3)ccc12)C1CC1 [SB-731284],0%,0%,0%,0%,0%,85%,29%,0%,0%,0%,18%,0%,0%,0%,0%,0%,65%,59%,18%,0%
Nc1ncnc2scc(-c3ccc(NC(=O)Cc4cc(F)ccc4F)cc3)c12.O=C(O)C(F)(F)F [SB-731254-M],0%,0%,0%,11%,28%,0%,34%,4%,4%,0%,28%,100%,0%,9%,23%,90.7%,89%,94.1%,61%,0%
Cc1ccc(O)cc1Nc1ccnc2cc(-c3ccc(CN4CCCCC4)o3)ccc12 [GW557777],0%,0%,0%,8%,20%,0%,23%,0%,11%,7%,25%,21%,0%,2%,100%,89%,8%,43%,68%,99.9%
COc1cc(Nc2ccnc3cc(-c4ccncc4)ccc23)cc(OC)c1OC.Cl [GW494610],0%,0%,5%,0%,0%,22%,10%,0%,26%,0%,23%,14%,15%,0%,81%,21%,0%,3%,0%,44%
O=C(Nc1n[nH]c2nc(-c3ccccc3)ccc12)C1CC1 [SB-708999],0%,3%,46%,0%,0%,99.5%,0%,0%,5%,5%,0%,33%,26%,12%,9%,11%,0%,42%,4%,5%
COC(=O)Nc1nc2cc(Oc3ccc(NC(=O)Nc4cccc(SC)c4)cc3)ccc2[nH]1.Cl [GW697999],0%,0%,0%,8%,0%,55%,0%,0%,13%,0%,11%,5%,0%,0%,47%,98.9%,22%,99.3%,86%,48%
CCn1cnc2c(NCc3ccccc3)ncnc21 [SKF-96418],0%,0%,7%,17%,0%,4%,19%,0%,0%,3%,0%,0%,0%,0%,0%,0%,0%,0%,0%,0%
Fc1cc(Cl)ccc1Nc1ccnc2cc(-c3ccc(CN4CCSCC4)o3)ccc12 [GW560106],17%,0%,0%,0%,0%,0%,6%,0%,37%,0%,47%,34%,11%,19%,90.8%,87%,0%,72%,91.6%,86%
Cc1ccc(O)cc1Nc1ccnc2ccc(C(C)(C)C)cc12 [GW856805],2%,0%,9%,6%,9%,13%,27%,34%,21%,12%,14%,28%,0%,0%,94.9%,26%,0%,11%,35%,98.9%
CC(C)c1nc(-c2cccc(NS(=O)(=O)c3c(F)cccc3F)c2)c(-c2ccnc(Nc3ccc(N4CCOCC4)nc3)n2)s1.Cl [GSK1723980],0%,0%,0%,0%,0%,97.9%,50%,0%,49%,18%,14%,0%,4%,0%,98.4%,98.3%,0%,66%,99.9%,96.3%
O=C(O)C(F)(F)F.O=c1[nH]ccc2nc(N[C@@H]3CCNC3)nc(Nc3cc(Cl)cc(Cl)c3)c12 [GSK2188764],41%,51%,6%,37%,41%,15%,28%,41%,55%,0%,0%,0%,25%,27%,44%,0%,67%,23%,9%,4%
CN(c1ccc2c(c1)nc(NCc1ccccc1)n2C)c1ccnc(Nc2ccc(CS(C)(=O)=O)cc2)n1.Cl [GW811603],0%,3%,0%,0%,1%,6%,1%,23%,4%,0%,100%,27%,0%,0%,33%,96.9%,58%,98.8%,99.9%,86%
